± gives the standard deviation of the averaged measurements.
Assays:
Experiment in all cases: cell viability (% of vehicle); higher = less cytotoxic
Settings in all cases: 10 µM; 72 h
[1] = test system: HCI01 (cells of a triple-negative basal-like breast cancer xenograft)
[2] = test system: HCI03 (cells of an ER-positive luminal breast cancer xenograft)
[3] = test system: HCI09 (cells of a triple-negative luminal androgen receptor type breast cancer xenograft)
[4] = test system: HCI11 (cells of an ER-positive luminal breast cancer xenograft)
[5] = test system: HCI13 (cells of an ER-positive luminal breast cancer xenograft)
[6] = test system: HCI16 (cells of a triple-negative basal-like breast cancer xenograft)
[7] = test system: UCD52 (cells of a triple-negative basal-like breast cancer xenograft)
[8] = test system: WHIM2 (cells of a triple-negative basal-like breast cancer xenograft)
[9] = test system: WHIM30 (cells of a triple-negative basal-like breast cancer xenograft)
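Also: PDX cells carrying CMV promoter-driven luciferase, viability read as total photon flux per second by IVIS imaging following D-luciferin, vehicle control 0.1% DMSO.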

CCOc1ccc(Cc2cc(C3OC(CO)C(O)C(O)C3O)ccc2Cl)cc1 (centres undefined) [Dapagliflozin]
cell viability [1]: 112 ± 8.7
cell viability [2]: 113
cell viability [3]: 89.6 ± 9.1
cell viability [4]: 110
cell viability [5]: 107 ± 18
cell viability [6]: 128
cell viability [7]: 78.8 ± 4.8
cell viability [8]: 84 ± 6.9
cell viability [9]: 103 ± 24

CC(CCC(=O)O)C1CCC2C3C(O)CC4CC(O)CCC4(C)C3CC(O)C12C (centres undefined) [Cholic acid]
cell viability [1]: 96 ± 8.2
cell viability [2]: 142
cell viability [3]: 89.6 ± 7.1
cell viability [4]: 87.2
cell viability [5]: 109 ± 9.5
cell viability [6]: 98.7
cell viability [7]: 101.2 ± 0.7
cell viability [8]: 96.7 ± 11
cell viability [9]: 99.9 ± 11

COc1cc(C=CC(=O)CC(=O)C=Cc2ccc(O)c(OC)c2)ccc1O [Curcumin]
cell viability [1]: 94.5 ± 54
cell viability [2]: 135
cell viability [3]: 69.3 ± 40
cell viability [4]: 51
cell viability [5]: 98.4 ± 44
cell viability [6]: 110
cell viability [7]: 127 ± 22
cell viability [8]: 145 ± 53
cell viability [9]: 197 ± 9.6

C[C@H]1COc2c(N3CCN(C)CC3)c(F)cc3c(=O)c(C(=O)O)cn1c23 [Levofloxacin]
cell viability [1]: 102 ± 26
cell viability [2]: 109
cell viability [3]: 88 ± 17
cell viability [4]: 89.6
cell viability [5]: 124 ± 50
cell viability [6]: 123
cell viability [7]: 88.7 ± 1.4
cell viability [8]: 104 ± 12
cell viability [9]: 132 ± 2.4

CC(C)n1c(C=CC(O)CC(O)CC(=O)O)c(-c2ccc(F)cc2)c2ccccc21 (centres undefined) [Fluvastatin]
cell viability [1]: 91.2 ± 13
cell viability [2]: 130
cell viability [3]: 65.7 ± 18
cell viability [4]: 162
cell viability [5]: 192 ± 10
cell viability [6]: 109
cell viability [7]: 59.3 ± 12
cell viability [8]: 48.9 ± 2.5
cell viability [9]: 139 ± 14

Nc1ccc(S(=O)(=O)Nc2nccs2)cc1 [Sulfathiazole]
cell viability [1]: 102 ± 30
cell viability [2]: 140
cell viability [3]: 93.4 ± 7.8
cell viability [4]: 84.5
cell viability [5]: 197 ± 28
cell viability [6]: 116
cell viability [7]: 96.5 ± 11
cell viability [8]: 98.2 ± 6.3
cell viability [9]: 110 ± 8.6

Source: the supplement of paper PMC6992640
